The panel holds about 83,000 compounds, 20% with a hit somewhere; the sample as a whole holds those more often.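 Note: values are percent growth. 100 is the growth of untreated cells, values between 100 and 0 indicate rising inhibition; between -100 and 0 indicates cell death.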 A number with no mark means an inactive call. Calls of active or inactive are those of the source. Rule for the calls: active = growth percent below 10; inactive = the rest.

Assay in all cases: NCI-60 one-dose screen, 48 h (100 = growth as untreated, 0 = no growth, -100 = all killed)
Conditions in all cases: 10 µM unless noted

Experiment [1] concerns SR leukemia.
Experiment [2] relates to RPMI-8226 leukemia.
Experiment [3] relates to OVCAR-8 ovarian.
The subject of experiment [4] is OVCAR-5 ovarian.
The test system of experiment [5] is OVCAR-4 ovarian.
Experiment [6] deals with SK-OV-3 ovarian.
The test system of experiment [7] is IGROV1 ovarian.
In experiment [8] the test system is OVCAR-3 ovarian.
Experiment [9] relates to HS 578T breast.
The test system of experiment [10] is NCI/ADR-RES ovarian.

With `COC(CC(F)F)c1cn(S(=O)(=O)c2ccc(C)cc2)c2ccccc12` (stereo not given), the growth in experiment [1] was 12.2%; in [2], 32.1%; in experiment [3], 58.5%; in experiment [4], 33.3%; in experiment [5] it was 65.5%; in [6], 18.1%. The growth was 35.8% in experiment [7], 7.08% (active) in experiment [8], 32.5% in experiment [9] and 36.3% in experiment [10].
Consider `N#Cc1c(-c2ccccc2)[nH]c2ncc(-c3ccccc3)n2c1=O`, for which the growth in [1] is 89.8%; in experiment [2], 106%; in experiment [3], 95.6%; in [4], 109%; in experiment [5], 96.2%; in experiment [6], 76.6%. In addition, the growth in experiment [7] was 50.7%; in [8] it was 86%; in experiment [9] it was 88.6%; in [10], 91.2%.
Take `COc1ccc(C(O)c2cc3c(N)c(C(=O)Nc4cccc(Br)c4)sc3nc2C)cc1` (stereo not given): the growth in [1] is 8.67% (active); in [2], 10.9%; in experiment [3] it was 13.1%; in experiment [4], 11.2%; in [5], 39.7%; in experiment [6], 17.9%. The growth in experiment [7] was 11.4%; in [8], 3.84% (active); in experiment [9] it was -6% (active); in [10], 13.1%.
For `COc1cc2ncnc(Nc3ccc(F)c(Cl)c3)c2cc1OCC(=O)N1CCN(c2ccccc2)CC1`, the growth in experiment [1] was 84.4%; in experiment [2] it was 83.6%; in experiment [3], 93.5%; in experiment [4], 75%; in experiment [5], 85.7%; in experiment [6] it was 96%. Also, the growth in [7] is 48.9%; in experiment [8], 87.8%; in experiment [9] it was 93.9%; in experiment [10] it was 80.5%.
Regarding `COc1ccc(-c2cc(-c3ccc(Cl)cc3)c(C#N)c(=O)n2Cc2ccc(C(=O)Nc3ccccc3N)cc2)cc1`, the growth in experiment [1] was 40.9%; in [2] it was 57.1%; in [3], 92.8%; in [4], 96.7%; in experiment [5] it was 76.3%; in experiment [6], 92.6%. Also, the growth in [7] is 78.3%; in experiment [8] it was 42.6%; in [9], 46.2%; in experiment [10], 71.2%.
On to `COc1ccc(Nc2nc(-c3cc(O)c(C)c(C)c3O)cs2)cc1`, for which the growth is 37.1% in [1]; 33.6% in experiment [2]; 70.7% in experiment [3]; 103% in experiment [4]; 73.7% in experiment [5]; 71.3% in experiment [6]. In addition, the growth in [7] is 66.5%; in experiment [8], 10.5%; in experiment [9], 76.7%; in experiment [10], 23%.
Regarding `N=C(N)c1ccc(-c2ccc(-c3ccc(Cl)c(Cl)c3)s2)nc1`, the growth in experiment [1] was 3.84% (active); in experiment [2], -8.11% (active); in experiment [3] it was -19.9% (active); in experiment [4], 20.1%; in experiment [5] it was 16.3%; in experiment [6] it was 86.6%. In addition, the growth is -40.6% (active) in experiment [7], -77.8% (active) in experiment [8], 67.6% in [9] and 82.9% in experiment [10].
On to `CCOC(=O)c1c(NC(=O)c2cccc(C(F)(F)F)c2)sc2c(CN(C)C)c(O)ccc12`, for which the growth was -2.46% (active) in experiment [1]; -17.3% (active) in experiment [2]; 82.1% in experiment [3]; 89.5% in experiment [4]; 91.1% in experiment [5]; 101% in experiment [6]. Besides, the growth in experiment [7] was 83.1%; in experiment [8], 98.5%; in experiment [9], 89.8%; in experiment [10] it was 79%.
Take `Cc1c2cnccc2c(C)c2c1c1cc(C#N)ccc1n2C`: the growth is 0.777% (active) in [1]; -22.9% (active) in [2]; 6.24% (active) in experiment [3]; -15% (active) in experiment [4]; -39.4% (active) in experiment [5]; -3.17% (active) in experiment [6]. The growth in experiment [7] is -11.4% (active); in experiment [8] it was -7.57% (active); in [9], -18% (active); in experiment [10] it was -9.81% (active).
Take `Cc1ccc2c(n1)C(=O)C(Br)=C(C1CCCC1)C2=O`: the growth was 31.1% in experiment [1]; 55.9% in [2]; 96% in experiment [3]; 106% in experiment [4]; 112% in experiment [5]; 88.7% in [6]. Besides, the growth in experiment [7] is 96%; in experiment [8] it was 82.9%; in [9] it was 93.1%; in experiment [10] it was 97.1%.
As for `Cc1ccc2c(n1)C(=O)C(Br)=C(CC(C)C)C2=O`, the growth was 17% in experiment [1]; 53% in experiment [2]; 97.6% in experiment [3]; 102% in experiment [4]; 104% in experiment [5]; 101% in experiment [6]. Also, the growth is 81.5% in experiment [7], 53.1% in experiment [8], 102% in [9] and 98.4% in experiment [10].
For `c1ccc(-c2oc(-c3ccccc3)c(CN3CCCCC3)c2CN2CCCCC2)cc1`, the growth in experiment [1] was -2.07% (active); in experiment [2], -6.38% (active); in experiment [3], 33%; in experiment [4], 50.3%; in experiment [5] it was 11.9%; in [6], 52.3%. In addition, the growth in experiment [7] is 44.7%; in experiment [8], 23.4%; in experiment [9], 34.3%; in experiment [10] it was 39.8%.
With `CCCNc1nc2ccccc2c2c1S(=O)(=O)c1ccc(Cl)cc1C2=O`, the growth in [1] is 8.34% (active); in experiment [2] it was -10.2% (active); in experiment [3], 3.78% (active); in experiment [4], 8% (active); in experiment [5] it was 13.1%; in [6], 32.2%. The growth in [7] was 24.6%; in experiment [8], -17% (active); in [9], 7.32% (active); in [10], 8.31% (active).
Turning to `COC(=O)c1cc(N=C2NC(=O)/C(=C/C=C/c3ccccc3)S2)ccc1O`, the growth in experiment [1] is 27.5%; in [2], 18.8%; in [3], 25.6%; in [4] it was 71%; in [5] it was 58.9%; in experiment [6], 33.3%. For the same compound, the growth was 37.6% in experiment [7], 18.7% in experiment [8], 35.3% in [9] and 5.59% (active) in experiment [10].

Source of the values: PubChem BioAssay (NCI).
